How the values were obtained:
[1] = target: Protein kinase C gamma type (Homo sapiens) (UniProt P05129); details: at 1 µM;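 further: each value is an averaged percent inhibition of the enzyme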
[2] = target: T1, Protein kinase C iota type (Homo sapiens) (UniProt P41743); details: at 0.1 µM
T1 sequence (whole entry): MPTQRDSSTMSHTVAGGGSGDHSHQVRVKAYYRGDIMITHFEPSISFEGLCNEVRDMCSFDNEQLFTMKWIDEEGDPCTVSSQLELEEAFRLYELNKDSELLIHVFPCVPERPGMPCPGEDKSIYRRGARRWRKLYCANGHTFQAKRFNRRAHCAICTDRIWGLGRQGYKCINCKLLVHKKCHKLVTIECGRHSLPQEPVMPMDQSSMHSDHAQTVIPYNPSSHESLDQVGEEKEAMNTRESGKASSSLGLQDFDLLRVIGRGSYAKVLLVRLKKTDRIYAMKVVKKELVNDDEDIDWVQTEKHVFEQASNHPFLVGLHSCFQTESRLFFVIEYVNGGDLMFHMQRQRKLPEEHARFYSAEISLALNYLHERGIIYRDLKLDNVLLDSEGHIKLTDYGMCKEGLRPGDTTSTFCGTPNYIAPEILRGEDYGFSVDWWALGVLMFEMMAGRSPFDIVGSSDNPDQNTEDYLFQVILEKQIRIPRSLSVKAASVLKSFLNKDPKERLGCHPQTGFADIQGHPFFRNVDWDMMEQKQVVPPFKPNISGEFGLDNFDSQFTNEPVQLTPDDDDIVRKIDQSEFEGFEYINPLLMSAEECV

[3] = target: T1, Protein kinase C iota type (Homo sapiens); details: at 1 µM
[4] = target: Protein kinase C theta type (Homo sapiens) (UniProt Q04759); details: at 0.1 µM
[5] = target: Protein kinase C theta type (Homo sapiens) (UniProt Q04759); details: at 1 µM
[6] = target: Protein kinase C beta type (Homo sapiens) (UniProt P05771); details: at 0.1 µM
[7] = target: Protein kinase C beta type (Homo sapiens) (UniProt P05771); details: at 1 µM
[8] = target: T2, Serine/threonine-protein kinase D1 (Homo sapiens) (UniProt Q15139); details: at 0.1 µM
T2 sequence (whole entry): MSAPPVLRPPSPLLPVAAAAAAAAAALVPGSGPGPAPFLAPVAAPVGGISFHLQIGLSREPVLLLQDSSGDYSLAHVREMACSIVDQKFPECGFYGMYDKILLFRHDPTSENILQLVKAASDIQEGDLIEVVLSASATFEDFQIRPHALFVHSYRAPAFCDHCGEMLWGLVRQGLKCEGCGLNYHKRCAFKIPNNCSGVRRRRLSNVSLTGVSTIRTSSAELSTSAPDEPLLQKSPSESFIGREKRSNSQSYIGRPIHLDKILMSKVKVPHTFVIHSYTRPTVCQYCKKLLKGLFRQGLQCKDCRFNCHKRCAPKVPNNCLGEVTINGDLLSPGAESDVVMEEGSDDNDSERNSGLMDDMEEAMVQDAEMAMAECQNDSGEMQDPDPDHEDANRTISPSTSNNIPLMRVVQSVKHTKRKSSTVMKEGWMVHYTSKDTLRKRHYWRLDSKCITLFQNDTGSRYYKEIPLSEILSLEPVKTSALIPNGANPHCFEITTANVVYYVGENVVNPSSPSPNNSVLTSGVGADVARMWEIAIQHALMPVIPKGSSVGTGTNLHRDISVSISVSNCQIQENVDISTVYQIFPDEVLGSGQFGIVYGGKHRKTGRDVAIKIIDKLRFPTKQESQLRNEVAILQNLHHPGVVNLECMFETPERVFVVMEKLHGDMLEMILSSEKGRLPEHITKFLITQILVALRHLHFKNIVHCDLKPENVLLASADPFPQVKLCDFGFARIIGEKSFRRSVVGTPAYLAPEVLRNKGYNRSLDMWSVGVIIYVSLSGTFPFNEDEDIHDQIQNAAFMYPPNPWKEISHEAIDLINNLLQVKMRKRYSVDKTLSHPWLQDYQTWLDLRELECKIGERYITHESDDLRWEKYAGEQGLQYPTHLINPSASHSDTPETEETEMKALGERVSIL

[9] = target: T2, Serine/threonine-protein kinase D1 (Homo sapiens); details: at 1 µM
[10] = target: T3, Serine/threonine-protein kinase D2 (Homo sapiens) (UniProt Q9BZL6); details: at 0.1 µM
T3 sequence (whole entry): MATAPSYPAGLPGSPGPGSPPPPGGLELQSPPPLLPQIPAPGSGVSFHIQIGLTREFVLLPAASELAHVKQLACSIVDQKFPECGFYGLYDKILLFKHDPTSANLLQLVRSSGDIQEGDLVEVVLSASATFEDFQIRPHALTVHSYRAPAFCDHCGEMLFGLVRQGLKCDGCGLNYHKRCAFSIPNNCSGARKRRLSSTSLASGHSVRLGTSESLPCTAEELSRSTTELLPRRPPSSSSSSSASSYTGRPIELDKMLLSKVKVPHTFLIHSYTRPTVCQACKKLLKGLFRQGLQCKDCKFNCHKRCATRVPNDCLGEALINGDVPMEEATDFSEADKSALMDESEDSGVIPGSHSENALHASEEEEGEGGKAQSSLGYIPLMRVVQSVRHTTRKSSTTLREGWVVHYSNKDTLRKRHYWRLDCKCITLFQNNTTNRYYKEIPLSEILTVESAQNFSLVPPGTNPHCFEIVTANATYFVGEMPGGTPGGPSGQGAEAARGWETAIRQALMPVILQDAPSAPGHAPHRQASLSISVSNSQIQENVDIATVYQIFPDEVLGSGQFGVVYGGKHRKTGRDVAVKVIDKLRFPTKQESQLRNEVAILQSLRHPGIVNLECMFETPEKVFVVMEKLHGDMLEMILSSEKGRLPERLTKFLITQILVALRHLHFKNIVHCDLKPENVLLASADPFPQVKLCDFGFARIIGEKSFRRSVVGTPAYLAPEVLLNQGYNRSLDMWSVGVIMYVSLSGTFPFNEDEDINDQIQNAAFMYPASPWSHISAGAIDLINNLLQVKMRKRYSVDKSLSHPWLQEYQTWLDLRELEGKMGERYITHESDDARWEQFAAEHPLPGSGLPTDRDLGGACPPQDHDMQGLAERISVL

[11] = target: T3, Serine/threonine-protein kinase D2 (Homo sapiens); details: at 1 µM
[12] = target: T4, Serine/threonine-protein kinase D3 (Homo sapiens) (UniProt O94806); details: at 0.1 µM
T4 sequence (whole entry): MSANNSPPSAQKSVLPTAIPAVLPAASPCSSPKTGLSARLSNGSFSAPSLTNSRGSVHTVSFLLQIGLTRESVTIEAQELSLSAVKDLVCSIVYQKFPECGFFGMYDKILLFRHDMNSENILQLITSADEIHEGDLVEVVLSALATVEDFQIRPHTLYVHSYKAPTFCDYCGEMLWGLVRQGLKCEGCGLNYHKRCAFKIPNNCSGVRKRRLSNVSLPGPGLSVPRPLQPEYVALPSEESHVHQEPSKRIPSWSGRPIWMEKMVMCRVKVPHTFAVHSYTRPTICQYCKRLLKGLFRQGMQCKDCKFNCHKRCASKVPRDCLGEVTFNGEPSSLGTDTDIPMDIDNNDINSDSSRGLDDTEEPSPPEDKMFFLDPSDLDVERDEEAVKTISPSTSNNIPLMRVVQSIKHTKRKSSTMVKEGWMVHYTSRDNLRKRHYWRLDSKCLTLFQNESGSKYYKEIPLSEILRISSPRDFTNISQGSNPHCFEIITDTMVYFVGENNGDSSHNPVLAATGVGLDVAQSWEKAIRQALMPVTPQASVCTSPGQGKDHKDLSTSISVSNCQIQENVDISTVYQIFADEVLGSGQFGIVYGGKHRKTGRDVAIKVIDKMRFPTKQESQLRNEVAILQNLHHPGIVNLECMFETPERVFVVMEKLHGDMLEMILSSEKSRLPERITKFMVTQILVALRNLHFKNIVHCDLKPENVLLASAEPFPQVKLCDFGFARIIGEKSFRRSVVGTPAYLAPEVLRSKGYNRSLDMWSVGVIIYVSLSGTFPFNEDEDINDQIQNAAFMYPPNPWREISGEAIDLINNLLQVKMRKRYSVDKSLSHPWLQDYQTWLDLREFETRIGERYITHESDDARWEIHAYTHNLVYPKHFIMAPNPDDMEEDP

[13] = target: T4, Serine/threonine-protein kinase D3 (Homo sapiens); details: at 1 µM
[14] = target: T5, cGMP-dependent protein kinase 1 (Homo sapiens) (UniProt Q13976); details: at 0.1 µM
T5 sequence (whole entry): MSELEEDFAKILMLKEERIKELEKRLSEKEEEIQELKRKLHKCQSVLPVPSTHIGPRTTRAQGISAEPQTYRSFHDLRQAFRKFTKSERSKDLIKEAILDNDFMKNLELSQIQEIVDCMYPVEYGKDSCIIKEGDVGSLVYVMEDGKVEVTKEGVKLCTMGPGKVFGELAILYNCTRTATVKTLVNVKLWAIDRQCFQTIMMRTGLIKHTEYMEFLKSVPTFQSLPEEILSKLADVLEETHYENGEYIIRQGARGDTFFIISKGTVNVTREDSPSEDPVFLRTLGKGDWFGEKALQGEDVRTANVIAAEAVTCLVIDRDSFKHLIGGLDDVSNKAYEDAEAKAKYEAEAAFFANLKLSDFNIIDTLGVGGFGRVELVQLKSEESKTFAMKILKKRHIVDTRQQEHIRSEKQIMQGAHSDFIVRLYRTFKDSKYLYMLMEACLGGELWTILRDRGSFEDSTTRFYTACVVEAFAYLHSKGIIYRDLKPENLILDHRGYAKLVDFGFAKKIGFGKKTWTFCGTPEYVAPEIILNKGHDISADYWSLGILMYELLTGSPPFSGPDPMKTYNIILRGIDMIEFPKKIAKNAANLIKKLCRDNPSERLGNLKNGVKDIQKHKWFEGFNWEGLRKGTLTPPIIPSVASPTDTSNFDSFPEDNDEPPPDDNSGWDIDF

[15] = target: T5, cGMP-dependent protein kinase 1 (Homo sapiens); details: at 1 µM
[16] = target: T6, cGMP-dependent protein kinase 2 (Homo sapiens) (UniProt Q13237); details: at 0.1 µM
T6 sequence (whole entry): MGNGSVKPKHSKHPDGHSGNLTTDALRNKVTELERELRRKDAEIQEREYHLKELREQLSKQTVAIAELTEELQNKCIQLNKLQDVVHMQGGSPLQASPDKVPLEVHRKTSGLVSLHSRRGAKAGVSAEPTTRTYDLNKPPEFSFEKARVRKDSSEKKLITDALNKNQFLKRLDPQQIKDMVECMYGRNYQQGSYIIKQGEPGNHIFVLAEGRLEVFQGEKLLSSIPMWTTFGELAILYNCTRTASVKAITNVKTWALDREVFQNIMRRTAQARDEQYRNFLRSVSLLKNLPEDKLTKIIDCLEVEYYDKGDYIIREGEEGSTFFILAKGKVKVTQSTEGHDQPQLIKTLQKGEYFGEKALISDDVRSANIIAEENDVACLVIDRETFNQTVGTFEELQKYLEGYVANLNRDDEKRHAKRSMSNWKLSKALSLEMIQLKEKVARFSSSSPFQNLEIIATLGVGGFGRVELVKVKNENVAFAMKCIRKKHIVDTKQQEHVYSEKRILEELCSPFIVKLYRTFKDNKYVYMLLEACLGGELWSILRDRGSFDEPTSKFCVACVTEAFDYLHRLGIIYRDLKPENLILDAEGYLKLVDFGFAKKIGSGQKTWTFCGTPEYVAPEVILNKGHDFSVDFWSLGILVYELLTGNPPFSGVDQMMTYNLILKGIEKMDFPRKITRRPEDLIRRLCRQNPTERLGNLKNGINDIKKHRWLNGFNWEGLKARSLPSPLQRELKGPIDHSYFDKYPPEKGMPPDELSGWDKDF

[17] = target: T6, cGMP-dependent protein kinase 2 (Homo sapiens); details: at 1 µM
[18] = target: T7, cAMP-dependent protein kinase catalytic subunit PRKX (Homo sapiens) (UniProt P51817); details: at 0.1 µM
T7 sequence (whole entry): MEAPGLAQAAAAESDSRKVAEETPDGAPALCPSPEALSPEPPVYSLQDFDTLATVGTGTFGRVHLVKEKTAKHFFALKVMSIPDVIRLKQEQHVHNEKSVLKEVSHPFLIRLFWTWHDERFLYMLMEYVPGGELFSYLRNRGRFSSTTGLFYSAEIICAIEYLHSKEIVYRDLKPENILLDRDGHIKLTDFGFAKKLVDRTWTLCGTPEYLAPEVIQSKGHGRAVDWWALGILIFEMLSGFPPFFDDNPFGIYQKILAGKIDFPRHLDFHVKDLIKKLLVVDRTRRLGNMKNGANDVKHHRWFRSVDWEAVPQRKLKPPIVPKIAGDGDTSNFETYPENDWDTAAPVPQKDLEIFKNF

[19] = target: T7, cAMP-dependent protein kinase catalytic subunit PRKX (Homo sapiens); details: at 1 µM
[20] = target: Rho-associated protein kinase 1 (Homo sapiens) (UniProt Q13464); details: at 0.1 µM;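 further: values are mean percent inhibition of ROCK1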
Rho-associated protein kinase 1 (Homo sapiens), sequence (Q13464 2-1354 limits assumed): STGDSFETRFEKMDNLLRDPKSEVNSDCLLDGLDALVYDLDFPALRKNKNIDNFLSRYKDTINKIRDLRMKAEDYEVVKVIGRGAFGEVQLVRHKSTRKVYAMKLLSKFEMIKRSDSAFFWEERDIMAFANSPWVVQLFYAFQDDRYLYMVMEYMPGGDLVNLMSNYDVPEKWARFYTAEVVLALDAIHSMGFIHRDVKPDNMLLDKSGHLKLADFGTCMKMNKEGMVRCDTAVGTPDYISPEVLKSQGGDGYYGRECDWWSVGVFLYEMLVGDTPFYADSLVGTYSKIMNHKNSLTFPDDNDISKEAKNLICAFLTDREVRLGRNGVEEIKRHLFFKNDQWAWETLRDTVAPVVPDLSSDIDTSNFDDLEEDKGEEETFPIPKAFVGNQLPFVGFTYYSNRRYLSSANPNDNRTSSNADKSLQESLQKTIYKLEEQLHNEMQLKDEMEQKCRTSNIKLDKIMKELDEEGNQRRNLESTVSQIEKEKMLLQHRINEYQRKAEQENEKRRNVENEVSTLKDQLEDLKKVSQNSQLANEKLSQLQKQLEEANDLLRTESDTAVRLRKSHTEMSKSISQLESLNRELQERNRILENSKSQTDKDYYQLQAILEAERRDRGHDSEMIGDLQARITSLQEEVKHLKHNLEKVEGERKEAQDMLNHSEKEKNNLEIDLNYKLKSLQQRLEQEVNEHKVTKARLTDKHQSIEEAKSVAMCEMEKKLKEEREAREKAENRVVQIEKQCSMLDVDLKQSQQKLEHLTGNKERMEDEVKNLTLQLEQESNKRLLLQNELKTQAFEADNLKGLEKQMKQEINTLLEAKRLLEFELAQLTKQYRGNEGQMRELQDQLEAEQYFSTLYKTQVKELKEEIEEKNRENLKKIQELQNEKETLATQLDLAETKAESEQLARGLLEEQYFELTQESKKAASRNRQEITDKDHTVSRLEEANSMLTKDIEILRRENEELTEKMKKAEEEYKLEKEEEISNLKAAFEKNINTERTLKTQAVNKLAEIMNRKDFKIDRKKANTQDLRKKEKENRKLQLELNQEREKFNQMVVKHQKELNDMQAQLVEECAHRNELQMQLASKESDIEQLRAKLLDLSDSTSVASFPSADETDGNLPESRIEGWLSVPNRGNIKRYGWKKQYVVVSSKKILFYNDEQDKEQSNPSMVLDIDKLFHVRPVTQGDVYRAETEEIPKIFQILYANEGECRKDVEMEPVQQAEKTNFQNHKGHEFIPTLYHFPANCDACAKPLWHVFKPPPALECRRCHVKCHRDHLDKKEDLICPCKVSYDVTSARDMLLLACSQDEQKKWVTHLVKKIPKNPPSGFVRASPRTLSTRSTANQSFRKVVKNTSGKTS

Protein kinase C theta type (Homo sapiens), sequence (Q04759 whole entry, looked up): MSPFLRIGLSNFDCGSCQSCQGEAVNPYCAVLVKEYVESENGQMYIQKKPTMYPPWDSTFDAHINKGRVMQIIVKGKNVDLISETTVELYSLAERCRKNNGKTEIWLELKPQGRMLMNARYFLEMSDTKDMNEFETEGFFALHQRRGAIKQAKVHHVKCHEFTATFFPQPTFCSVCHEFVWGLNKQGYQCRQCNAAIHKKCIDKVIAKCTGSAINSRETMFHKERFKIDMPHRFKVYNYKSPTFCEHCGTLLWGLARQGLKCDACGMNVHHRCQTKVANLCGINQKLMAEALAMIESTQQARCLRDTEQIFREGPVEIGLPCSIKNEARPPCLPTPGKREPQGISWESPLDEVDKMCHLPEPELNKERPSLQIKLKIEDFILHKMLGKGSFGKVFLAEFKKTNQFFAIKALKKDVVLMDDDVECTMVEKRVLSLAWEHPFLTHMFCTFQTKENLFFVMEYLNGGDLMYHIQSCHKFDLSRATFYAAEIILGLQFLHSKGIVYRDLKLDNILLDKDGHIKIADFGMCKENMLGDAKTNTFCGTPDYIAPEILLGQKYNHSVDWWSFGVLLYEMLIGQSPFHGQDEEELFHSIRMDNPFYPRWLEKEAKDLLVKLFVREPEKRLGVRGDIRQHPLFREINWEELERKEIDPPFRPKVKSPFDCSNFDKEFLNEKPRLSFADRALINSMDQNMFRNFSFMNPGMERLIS
Protein kinase C beta type (Homo sapiens), sequence (P05771 2-671 limits assumed): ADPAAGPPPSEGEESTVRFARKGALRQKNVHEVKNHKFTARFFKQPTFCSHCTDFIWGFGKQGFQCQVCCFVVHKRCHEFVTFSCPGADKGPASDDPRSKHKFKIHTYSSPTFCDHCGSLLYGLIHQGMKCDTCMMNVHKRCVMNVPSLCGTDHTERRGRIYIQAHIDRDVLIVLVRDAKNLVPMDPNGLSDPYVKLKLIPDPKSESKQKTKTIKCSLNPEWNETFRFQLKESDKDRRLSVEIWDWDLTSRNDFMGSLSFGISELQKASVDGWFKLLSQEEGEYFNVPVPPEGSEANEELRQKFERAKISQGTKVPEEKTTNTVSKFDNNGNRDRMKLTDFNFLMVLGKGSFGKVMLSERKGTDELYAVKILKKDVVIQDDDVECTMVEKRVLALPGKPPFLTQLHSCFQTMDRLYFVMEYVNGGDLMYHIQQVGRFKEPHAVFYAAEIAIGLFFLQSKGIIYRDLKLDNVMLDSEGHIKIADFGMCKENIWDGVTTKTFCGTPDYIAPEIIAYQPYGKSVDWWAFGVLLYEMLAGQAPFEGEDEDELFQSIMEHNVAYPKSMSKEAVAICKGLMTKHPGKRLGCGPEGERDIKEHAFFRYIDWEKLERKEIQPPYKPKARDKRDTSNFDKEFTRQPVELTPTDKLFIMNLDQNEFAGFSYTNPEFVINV

| SMILES | inhibition [1] | inhibition [2] | inhibition [3] | inhibition [4] | inhibition [5] | inhibition [6] | inhibition [7] | inhibition [8] | inhibition [9] | inhibition [10] | inhibition [11] | inhibition [12] | inhibition [13] | inhibition [14] | inhibition [15] | inhibition [16] | inhibition [17] | inhibition [18] | inhibition [19] | inhibition [20] |
| --- | --- | --- | --- | --- | --- | --- | --- | --- | --- | --- | --- | --- | --- | --- | --- | --- | --- | --- | --- | --- |
| O=C1NC(=O)C(c2ccccc2Cl)=C1Nc1cccc(O)c1 | 1.06% | 1.73% | 3.13% | 1.38% | 3.85% | 2.15% | 14.5% | 2.34% | 4.55% | 1.91% | 2.71% | 2.73% | 2.86% | 2.17% | 3.29% | 1.54% | 4.57% | 2.14% | 4.07% | 3.29% |
| COc1ccc(COc2ccc(Cc3cnc(N)nc3N)cc2OC)cc1 | 0.23% | 0.94% | 2.56% | 0.95% | -0.58% | 2% | 1.96% | 0.61% | 2.03% | -0.07% | 4.2% | 0.01% | 2.56% | 4.15% | 3.2% | 2.89% | 3.2% | 2.09% | 1.07% | 2.35% |
| COc1ccc(-c2nn3ncccc3c2-c2ccnc(Nc3ccc(Cl)c(C(F)(F)F)c3)n2)cc1 | -0.57% | 0.28% | -1.6% | 1.56% | 2.55% | 0.91% | 0.81% | 2.22% | 3.95% | 2.47% | 4.34% | 2.86% | 3.78% | 0.21% | 0.97% | 0.9% | 2.46% | 0.84% | 3.14% | 1.25% |
| Cc1ccc(NC(=O)c2ccnc(N3CCCC3)c2)cc1-c1ccc(C(=O)NCC2CC2)cc1 | 2.77% | 2.01% | 3.68% | 1.28% | 3.17% | 1.24% | 2.94% | 3.07% | 9.98% | 2.95% | 9.48% | 3.21% | 10.1% | 2.12% | 6.39% | 3.92% | 6.54% | 1.47% | 2.53% | 10% |
